Reference: PubChem BioAssay AID556 (SRMLSC, 2006)
Screen size: about 65,000 compounds; about 320 (0.49%) were called active.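 How the source made its calls: active means the 320 compounds with the highest percent inhibition in the single-dose primary screen, excluding strongly autofluorescent ones (cut at about 32% in these data); inactive means the rest, inconclusive results apart.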 The sample as a whole holds a higher share of actives than the screen did.

Tested on: diphosphomevalonate decarboxylase (Streptococcus pneumoniae D39)
Assay: diphosphomevalonate decarboxylase activity blockers – biochemical, PK/LDH-coupled NADH fluorescence, primary screen (AID 556);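 on inhibition: kinetic rate of NADH fluorescence loss reporting ADP formed by the decarboxylase; 0% = full reaction rate with carrier and 100% = no-substrate background rate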
Settings: purified DPM-DC, at 10 µM
[1] = stronger effect = higher value unless noted
[2] = measured here: pilot screen trials, stronger effect = higher value

SMILES: Cc1ccc(OS(=O)Nc2cccc3nccnc23)cc1 (centres undefined)
- inhibition [1]: inactive

SMILES: CCCCSc1nnc(-c2ccc(NC(=O)CC)cc2)n1C
- inhibition [1]: 6% (inactive)

SMILES: CC1CCc2sc3nc(N4CCN(CCO)CC4)n4ncnc4c3c2C1 (centres undefined)
- inhibition [1]: inactive

SMILES: N#Cc1c2c(c(N3CCN(CCO)CC3)n3c1nc1ccccc13)CCCC2
- inhibition [1]: inactive

SMILES: CCC(=O)N(Cc1cc2cc(OC)ccc2[nH]c1=O)c1ccccc1C
- inhibition [1]: 16% (inactive)

SMILES: O=C(Cn1c(=O)n(Cc2ccco2)c(=O)c2ccccc21)NCC1CCCO1 (centres undefined)
- inhibition [1]: inactive

SMILES: O=C(CSc1nc2ccccc2o1)N1CCN(c2ccc(Cl)cc2)CC1
- inhibition [1]: 0.5% [measured here: pilot screen trials, stronger effect = higher value]
- outcome [1]: inactive

SMILES: CC(CNC(=O)c1ccc(Br)o1)NC(=O)c1ccc(Br)o1 (centres undefined)
- inhibition [1]: 2% (inactive)

SMILES: CCc1nnc(NC(=O)c2cccs2)s1
- inhibition [1]: 5% (inactive)

SMILES: CCCn1c(SCC(=O)Nc2cccc(C(=O)OCC)c2)nnc1-c1ccoc1C
- inhibition [1]: 2% (inactive)

SMILES: CCC1=[N+]([O-])C(C)(/C(C)=N\O)N(O)C1(C)C (centres undefined)
- inhibition [1]: inactive

SMILES: CN(c1nc2ccccc2n2c(-c3ccco3)nnc12)S(=O)(=O)c1ccccc1
- inhibition [1]: 48% (active)

SMILES: c1coc(-c2nc3nc4ccccc4n3nc2-c2ccco2)c1
- inhibition [1]: 4% (inactive)

SMILES: CC(=O)Nc1ccc(S(=O)(=O)N2CCCC2C(=O)O)cc1 (centres undefined)
- inhibition [1]: inactive

SMILES: CCOc1cccc(-n2nnnc2-c2ccc(OC)cc2)c1
- inhibition [1]: 4.5% [measured here: pilot screen trials, stronger effect = higher value]
- outcome [1]: inactive

SMILES: O=C(Cc1cccs1)N1CCCC(c2nc(-c3ccc(S(=O)(=O)N4CCCC4)cc3)no2)C1 (centres undefined)
- inhibition [1]: inactive

SMILES: CCOC(=O)c1ccc(N2C(=O)CC(N3CCC(C(=O)OCC)CC3)C2=O)cc1 (centres undefined)
- inhibition [1]: inactive

SMILES: O=C(NC12CC3CC(CC(C3)C1)C2)N1CCCC(CO)C1 (centres undefined)
- inhibition [1]: inactive

SMILES: CC(=O)Oc1cc2c(C(=O)NCCN3CCOCC3)c(C)oc2c2ccccc12
- inhibition [1]: inactive

SMILES: CN(C)c1ccc(NC(=O)c2ccncc2)c2ccccc12
- inhibition [1]: 0% [measured here: pilot screen trials, stronger effect = higher value]
- outcome [1]: inactive

SMILES: Cn1c(=O)[nH]c(=O)c2c1nc(CN1CCN(c3ccccc3F)CC1)n2CCc1ccccc1
- inhibition [1]: inactive

SMILES: Cc1cc(C)n(C(=O)c2ccc(C)c(S(=O)(=O)N3CCOCC3)c2)n1
- inhibition [1]: inactive

SMILES: COc1ccc(C2C3=C(OC(C)=O)c4ccccc4C3=Nc3c2c(=O)n(C)c(=O)n3C)cc1 (centres undefined)
- inhibition (stronger effect = higher value): 70% (active)
- inhibition [2]: 3.5%

SMILES: Cc1cccc(C2c3c(n(C)c(=O)n(C)c3=O)N=C3c4ccccc4C(=O)C32)c1 (centres undefined)
- inhibition (stronger effect = higher value): 4% (inactive)
- inhibition [2]: 1%

SMILES: COc1ccc(-c2c3c(=O)n(C)c(=O)n(C)c3cn2NC(C)=O)cc1
- inhibition [1]: 20% (inactive)

SMILES: O=C(O)c1cc(S(=O)(=O)N2CCCCCC2)c(Cl)cc1Cl
- inhibition [1]: inactive

SMILES: COc1ccccc1N1CCN(C(=O)c2ccc(S(=O)(=O)N3CCCCC3)cc2)CC1
- inhibition [1]: inactive

SMILES: COC(=O)c1cccc(NC(=O)CN2CCC(NC(=O)c3cc(OC)c(OC)c(OC)c3)CC2)c1
- inhibition [1]: inactive

SMILES: O=C(Nc1cccc2cccnc12)c1cccc(N2C(=O)CCC2=O)c1
- inhibition [1]: 3% (inactive)

SMILES: C=C(C)CSc1nc(N)c2c3c(sc2n1)CCC3
- inhibition [1]: 6% (inactive)

SMILES: COc1cc(Cl)c(C)cc1NC(=O)CSc1nnc(-c2cccnc2)n1Cc1ccco1
- inhibition [1]: inactive

SMILES: O=C(Nc1ccccc1F)c1cc(S(=O)(=O)N2CCCCC2)cs1
- inhibition [1]: inactive

SMILES: COc1ccc(-c2c(C)nn3c(N4CCC(C(=O)N5CCCCC5)CC4)cc(C)nc23)cc1OC
- inhibition [1]: inactive

SMILES: CCCS(=O)(=O)Nc1c(C(=O)O)[nH]c2ccccc12
- inhibition [1]: 8% [measured here: pilot screen trials, stronger effect = higher value]
- outcome [1]: inactive

SMILES: Cc1ccc(C)c(N2CCN(C(=O)CCCCn3c(=O)[nH]c4ccccc4c3=O)CC2)c1
- inhibition [1]: inactive

SMILES: COc1ccc(C(C)=O)cc1COC(=O)Cn1cnc2ccccc2c1=O
- inhibition [1]: inactive

SMILES: O=S(=O)(c1ccc(F)cc1)N1CCN(Cc2ccccc2C(F)(F)F)CC1
- inhibition [1]: inactive

SMILES: CCOc1c(N2CCCCC2)c(=O)c1=O
- inhibition [1]: inactive

SMILES: O=C(CSCc1cccs1)N1CCCC1
- inhibition [1]: 0% [measured here: pilot screen trials, stronger effect = higher value]
- outcome [1]: inactive

SMILES: Cc1c2cn[nH]c(=O)c2c(C)n1Cc1ccc(F)cc1
- inhibition [1]: inactive

SMILES: CCS(=O)(=O)n1nc(-c2ccccc2)nc1SCc1ccccc1
- inhibition [1]: inactive

SMILES: CC1=C(C(=O)Nc2ccccc2)C(c2cccs2)C(C#N)=C(SCC#N)N1 (centres undefined)
- inhibition (stronger effect = higher value): 1% (inactive)
- inhibition [2]: 3%

SMILES: CC1CCCN(Cc2nc3c(c(=O)n(C)c(=O)n3C)n2CC(=O)c2ccccc2)C1 (centres undefined)
- inhibition [1]: inactive

SMILES: Cc1cc(Nc2cccc(F)c2)n2ncnc2n1
- inhibition [1]: inactive

SMILES: Cc1cc(C)c(C#N)c(SCc2[nH]nc3c2C(c2ccccc2)C(C#N)=C(N)O3)n1 (centres undefined)
- inhibition [1]: 0% [measured here: pilot screen trials, stronger effect = higher value]
- outcome [1]: inactive

SMILES: CC(C[N+](C)(C)C)OC(N)=O (centres undefined)
- inhibition (stronger effect = higher value): 1% (inactive)
- inhibition [2]: 0%

SMILES: CCOC(=O)CSC1=C(C#N)C(c2ccco2)C(C(=O)OCc2ccccc2)=C(C)N1 (centres undefined)
- inhibition [1]: 11% (inactive)

SMILES: NC(=O)c1ccccc1NC(=O)c1ccccc1F
- inhibition [1]: inactive

SMILES: Cc1nc2ncnn2c(C)c1CCC(=O)N1CCN(C(=O)c2ccco2)CC1
- inhibition [1]: inactive

SMILES: O=C(c1ccccc1)c1ccc(OC(=O)N2CCCC2)cc1
- inhibition [1]: inactive

SMILES: COC(=O)c1ccccc1NC(=O)Cn1nc(C(F)(F)F)c2c1CCC2
- inhibition [1]: inactive

SMILES: CCN=C1SC(CC(=O)Nc2ccc(C)cc2)C(=O)N1CC (centres undefined)
- inhibition [1]: inactive

SMILES: Cc1ccccc1Nc1nnc(C)c(=O)[nH]1
- inhibition [1]: 2% (inactive)

SMILES: CCSc1nc2c(c(=O)[nH]1)C(c1cccnc1)C(C(=O)OC(C)C)=C(C)N2 (centres undefined)
- inhibition [1]: 0% [measured here: pilot screen trials, stronger effect = higher value]
- outcome [1]: inactive

SMILES: COc1ccc(NC(=O)CCNC(=O)Cn2ccc3ccccc3c2=O)c(OC)c1
- inhibition [1]: 1.5% [measured here: pilot screen trials, stronger effect = higher value]
- outcome [1]: inactive

SMILES: CCOC(=O)CSc1nnc(NC(=O)c2cccc(S(=O)(=O)N3CCCC3)c2)s1
- inhibition [1]: inactive

SMILES: C=CCNC(=O)c1ccc(C)c(Br)c1
- inhibition [1]: inactive

SMILES: CCN(CC)CCNC(=O)C1c2ccccc2C(=O)N(C)C1c1cn(C)c2ccccc12 (centres undefined)
- inhibition [1]: inactive

SMILES: COc1ccccc1CNCc1cccs1
- inhibition [1]: inactive

SMILES: COC(=O)c1cc(C(=O)CSc2nc(C)cc(C)n2)ccc1O
- inhibition [1]: inactive

SMILES: CCOC(=O)Cc1csc(NC(=O)CN(C)S(=O)(=O)c2ccc3c(c2)CCC(=O)N3)n1
- inhibition [1]: 0% [measured here: pilot screen trials, stronger effect = higher value]
- outcome [1]: inactive

SMILES: COc1ccc(OC)c(CNC(=O)CCc2nc(-c3cccs3)no2)c1
- inhibition [1]: inactive

SMILES: Cc1nnc(SCCCn2c(N3CCCCC3)nc3c2c(=O)[nH]c(=O)n3C)s1
- inhibition [1]: 1% [measured here: pilot screen trials, stronger effect = higher value]
- outcome [1]: inactive

SMILES: Cc1ccc(C(=O)OCC(=O)NCc2ccc3c(c2)OCO3)s1
- inhibition [1]: 14% (inactive)

SMILES: CCCn1c(=O)c2ccccc2n2c(SCC(=O)/C(C#N)=C(\C)N)nnc12
- inhibition [1]: 34% (active)

SMILES: CCCn1cc(SCC(N)=O)c2ccccc21
- inhibition [1]: 0% [measured here: pilot screen trials, stronger effect = higher value]
- outcome [1]: inactive

SMILES: C=CCn1c(=O)c2ccccc2n2c(SCC(=O)N3CCCc4ccccc43)nnc12
- inhibition [1]: inactive

SMILES: COC(=O)c1ccccc1NC(=O)CN(Cc1ccccc1)S(C)(=O)=O
- inhibition [1]: 5% (inactive)

SMILES: CC(=O)c1ccc(N2C(=NC(=O)C(C)C)SC3CS(=O)(=O)CC32)cc1 (centres undefined)
- inhibition [1]: 14% (inactive)

SMILES: CCOCCN(C=O)c1cccc(OC)c1
- inhibition [1]: inactive

SMILES: COc1ccc(-c2ccnc(SCC(=O)N3CCOCC3)n2)cc1
- inhibition [1]: inactive

SMILES: COc1cc(NS(=O)(=O)c2ccc(NC(C)=O)cc2)cc(OC)c1
- inhibition [1]: inactive

SMILES: CCC(=O)Nc1sc(C(=O)N2CCCCC2)c(C)c1C#N
- inhibition [1]: inactive

SMILES: O=C(CNC(=O)c1ccco1)OCC(=O)c1ccccc1
- inhibition [1]: 14% (inactive)

SMILES: Cc1ccc2nc(NC(=O)C3CCN(S(=O)(=O)c4ccc5c(c4)oc(=O)n5C)CC3)sc2c1
- inhibition [1]: inactive

SMILES: CCS(=O)(=O)n1nc(-c2ccc(OC)cc2)nc1SC
- inhibition [1]: inactive

SMILES: Cn1c(SCC(=O)Nc2cccc(O)c2)nnc1-c1ccc(S(=O)(=O)N2CCOCC2)cc1
- inhibition [1]: inactive

SMILES: Cn1c(SCC(=O)N2CCOCC2)nnc1-c1ccc(NC(=O)c2ccccc2F)cc1
- inhibition [1]: 100% (active)

SMILES: Cc1ccccc1C(=O)Nc1cccc(-c2nnc(SCC(=O)O)n2C)c1
- inhibition [1]: 3% (inactive)

SMILES: O=C1OC(NC(=O)c2ccccc2)C(N2CCOCC2)=C1Cl (centres undefined)
- inhibition [1]: 9% (inactive)

SMILES: CCOc1ccc(-n2c(SC(C)C(=O)OC)nc3c(c2=O)SCC3)cc1 (centres undefined)
- inhibition [1]: 1% (inactive)

SMILES: O=C(NCc1ccccn1)c1cnc2sccn2c1=O
- inhibition [1]: 27% (inactive)

SMILES: CC(C)Cc1cc(C(=O)Nc2cc(Br)ccc2O)no1
- inhibition [1]: inactive

SMILES: CCCC(C)n1[nH]c(=O)c2c(C)cc(C)nc21 (centres undefined)
- inhibition [1]: inactive

SMILES: Cc1nnc(SCC(=O)N(C(C)C)C(C)C)nc1C
- inhibition (stronger effect = higher value): 4% (inactive)
- inhibition [2]: 0%

SMILES: CC(C)(C)c1ccc(NC(=O)NCc2ccco2)cc1
- inhibition [1]: inactive

SMILES: CCCn1c(SCC(=O)c2ccc3c(c2)OCCO3)nnc1C(C)C
- inhibition [1]: 4% (inactive)

SMILES: CS(=O)(=O)N1CCN(C(=O)Cc2ccccc2)CC1
- inhibition [1]: inactive

SMILES: CC1(C)Cc2cccc(OCC(=O)Nc3nccs3)c2O1
- inhibition [1]: inactive

SMILES: CCOC(=O)C1CCCN(C(=O)c2sc3nc(C)nc(N4CCOCC4)c3c2C)C1 (centres undefined)
- inhibition [1]: inactive

SMILES: O=C(CN1CCN(c2ccccn2)CC1)NCc1cccs1
- inhibition [1]: inactive

SMILES: CC(C)COC(=O)C1C2C=CC3(CN(C(C)c4ccc(Br)cc4)C(=O)C13)O2 (centres undefined)
- inhibition (stronger effect = higher value): 22% (inactive)
- inhibition [2]: 0%
